Screens as filed in PubChem BioAssay.
Shown are actives, neighbours in structure and some others; about 7.9% of the full set was active somewhere.
HCV inhibitor: blocks hepatitis C virus. Potency, µM (highest dose often 41.8 µM), actives largely listed as inhibitors. 3.4% of 340,000 active. Huh7.5.1 HCVcc-Cre infection, luciferase reporter, 44 h; active = well fitted inhibition curve with a large enough effect; inconclusive = small, poorly fitted or top-dose-only effect, or another doubt; inactive = no such curve, though single readings can be large or run the other way
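Antiviral activity was scored by luciferase reporter output from cells infected with HCVcc-Cre (~0.5 moi) in presence of compound, 44 h infection period, cells seeded 1,000/well 4 h prior.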
FMDV inh: antivirals against foot and mouth disease virus. FMDV antiviral cell-based qHTS. Potency, µM (series often up to 57.9 µM), actives largely listed as inhibitors. 1.2% of 410,000 active. AID 1159524; calls by dose curve; tested in HEK293T cells; also: read-out not given here; nearly all actives have a fitted effect of over 45% in size
MARV entry inh: inhibitors of Marburg virus binding or cell entry. Potency, µM (series often up to 37.8 µM), actives largely listed as inhibitors. Marburg virus pseudotyped entry inhibition, cell reporter. 1.8% of 300,000 active; calls by dose curve; tested in HEK293 cells
Lassa entry inh: inhibitors of Lassa virus binding or cell entry; Lassa virus pseudotype entry inhibition, cell reporter; Potency, µM (series often up to 37.9 µM), most hits filed as inhibitors; 1.2% of 300,000 active; AID 540256; calls by dose curve; tested in HEK293 cells; also: nearly all actives have a fitted effect of over 50% in size
HCMV inh: inhibitors of human cytomegalovirus. 4.5% of 410,000 active. AID 1259415. activity change, negative = inhibition, % at 57.5 µM. HFF cells, HCMV-luciferase reporter, 72 h; stronger effect = lower value; in the data active = activity change below about -60%; inconclusive = no clear call, values can overlap the other calls; inactive = above about -39%
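Inhibition of viral replication was scored as loss of reporter luminescence in HFFs infected with HCMV-luciferase (MOI 1 PFU/cell) for 72 h; compounds tested at 2 doses, normalized to buffer and Salinomycin controls.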
Of the large screens only hits and unclear results are named; the others gave an inactive call.

CCOC(=O)c1c(NC(=O)CSc2nnc(-c3c[nH]c4ccccc34)n2C)sc2c1CCCC2	FMDV inh inconclusive, MARV entry inh inconclusive
O=[N+]([O-])c1ccc(/C=N/Nc2nc(N3CCCCC3)nc(N3CCCCC3)n2)cc1	HCV inhibitor inconclusive (no result: MARV entry inh, Lassa entry inh)
CCOc1ccc([C@H]2C[C@H](c3ccccc3)Nc3nc(N)nn32)cc1	none (no result: HCV inhibitor, FMDV inh, Lassa entry inh, HCMV inh)
C=CCn1c(C(C)NC(=O)CCC)nc2ccccc21 (centres undefined)	HCV inhibitor 11µM, HCMV inh -62 (no result: FMDV inh)
COc1ccc(-c2csc(Nc3cccc(C)n3)n2)cc1	HCV inhibitor inconclusive, MARV entry inh inconclusive, Lassa entry inh inconclusive
O=[N+]([O-])c1ccc(N2CCN(CCOc3nonc3-c3ccccc3)CC2)c(Cl)c1	HCV inhibitor 6.3µM (no result: FMDV inh)
CC(C)c1ccc(C2=CC(c3ccc(C(C)C)cc3)n3nnnc3N2)cc1 (centres undefined)	Lassa entry inh inconclusive (no result: HCV inhibitor, MARV entry inh)
CCOc1cc(/C=N/O)cc(Cl)c1OC	HCV inhibitor 11µM
COc1ccc(NC(=O)CSc2c3c(nc4ccccc24)CCCC3)c(OC)c1	FMDV inh 35µM, MARV entry inh inconclusive, Lassa entry inh inconclusive
O=C(NC1CCN(Cc2ccccc2)CC1)c1ccc2c(c1)[nH]c(=O)n2Cc1ccc(F)cc1	HCV inhibitor 2.5µM, FMDV inh inconclusive, MARV entry inh 2.8µM, Lassa entry inh inconclusive, HCMV inh -86
C[C@H](CO)N1C[C@H](C)[C@@H](CN(C)Cc2cccc(O)c2)OCc2cnnn2CCCC1=O	FMDV inh inconclusive (no result: HCV inhibitor, MARV entry inh, Lassa entry inh)
CCN(CC)c1nc2c(S(=O)(=O)c3ccccc3)nnn2c2ccc(Cl)cc12	MARV entry inh inconclusive, HCMV inh -76.3 (no result: HCV inhibitor, Lassa entry inh)
CCCNC(=O)N[C@H]1C=C[C@H](CC(=O)NC2CCCCC2)O[C@@H]1CO	none (no result: HCV inhibitor, MARV entry inh, Lassa entry inh)
CCOC(=O)c1[nH]c2c(c1C)C(=O)CC(c1ccc(OC)c(OC)c1)C2 (centres undefined)	HCV inhibitor inconclusive
COc1ccc(NC(=O)C2Cc3c(-c4ccccc4Oc4ccccc4)ccnc3O2)cn1 (centres undefined)	none (no result: HCV inhibitor, MARV entry inh, Lassa entry inh)
O=C(CCS(=O)(=O)c1nc(-c2ccc3c(c2)OCO3)cc(C(F)(F)F)n1)Nc1ccccc1F	FMDV inh inconclusive, Lassa entry inh inconclusive (no result: HCV inhibitor)
O=C1Nc2ccccc2O/C1=C\c1c(F)cccc1Cl	HCV inhibitor 10µM (no result: MARV entry inh, Lassa entry inh)
CCCCCCN(C(=O)CCCCCN1C(=O)NC(c2ccccc2)C(C(=O)OCc2ccccc2)=C1C)C(C(=O)NCCCC)c1ccc(OCC(=O)OC)c(C(=O)OC)c1 (centres undefined)	HCMV inh -98 (no result: HCV inhibitor, FMDV inh, MARV entry inh, Lassa entry inh)
NC(=S)N/N=C1\CCOc2ccc(Cl)cc21	HCV inhibitor inconclusive, HCMV inh -104 (no result: MARV entry inh, Lassa entry inh)
O=C(Cc1cccc2ccccc12)Nc1ccccc1C(=O)O	MARV entry inh 15µM, Lassa entry inh inconclusive, HCMV inh inconclusive
Cc1ccc(OCCNC(=O)CNC(=O)c2ccc(C)cc2)cc1	none
COc1ccc(Cl)cc1N(CC(=O)NC(C)(C)C)S(=O)(=O)c1ccc(C)c([N+](=O)[O-])c1	MARV entry inh inconclusive, HCMV inh -76
Cc1ccc(Oc2nc3c(c(=O)n(Cc4ccccc4)c(=O)n3C)n2C)cc1C	FMDV inh 14.1µM, MARV entry inh inconclusive, Lassa entry inh inconclusive (no result: HCV inhibitor)
Cc1ccc(N(CC(=O)NCC2CCCO2)S(=O)(=O)c2ccccc2)c(C)c1 (centres undefined)	MARV entry inh inconclusive, Lassa entry inh inconclusive, HCMV inh inconclusive
COc1ccc(N2CCN(C(=O)CN=C3NS(=O)(=O)C(c4ccc(C)cc4)=C3C)CC2)cc1	HCMV inh -61
Cc1ccc([S+](=O)([O-])N[C@@H]2COC(=O)CC=C[C@H](C)COC(=O)N[C@@H](C)C(=O)CC=C[C@H]2C)cc1	none (no result: HCV inhibitor, FMDV inh, Lassa entry inh, HCMV inh)
CCOc1ccccc1NC(=O)Cc1coc2c(C)c(C)ccc12	FMDV inh inconclusive (no result: HCV inhibitor)
COC(=O)c1c(C)[nH]c(C(=O)COc2ccc3ccc(=O)oc3c2)c1C	HCV inhibitor inconclusive (no result: MARV entry inh, Lassa entry inh)
Cc1cccc(C)c1OCc1cc(C(=O)N2CCN(c3ccccc3)CC2C)no1 (centres undefined)	MARV entry inh 13µM, Lassa entry inh inconclusive (no result: HCV inhibitor)
CCOc1ccc(C(C)=O)cc1CN1C(=O)C(=O)N(CC)C1=O	FMDV inh 14µM, MARV entry inh inconclusive, HCMV inh inconclusive
COC(=O)c1ccc(C2c3c(n[nH]c3C)C(=O)N2c2ccc(C)cc2)cc1 (centres undefined)	none (no result: MARV entry inh, Lassa entry inh)
Cc1cc2nc3c(=O)[nH]c(=O)nc-3n(C)c2cc1C=O	FMDV inh 16µM (no result: HCV inhibitor, MARV entry inh, Lassa entry inh, HCMV inh)
Cc1nn(-c2ccccc2)c(N2CCCC2)c1/C=N/NC(=O)c1cc2ccccc2cc1O	HCV inhibitor inconclusive, FMDV inh 40µM
Cc1cc(C)c(OCCNCc2ccccc2)c(C)c1	MARV entry inh inconclusive, Lassa entry inh inconclusive
CCCSc1nc(N)nc2c1ncn2C1OC(CO)C(O)C1O (centres undefined)	Lassa entry inh inconclusive, HCMV inh -70
Oc1ccc(C[C@H]2CN([C@@H](Cc3ccccc3)CN3CCC[C@@H]3CN3C(=S)NC[C@@H]3Cc3ccccc3)C(=S)N2CC2CCCCC2)cc1	none (no result: HCV inhibitor, MARV entry inh, Lassa entry inh)
Cc1cc(=O)[nH]c(N/N=C/c2ccc(OC(=O)c3cccnc3)cc2)n1	HCMV inh -65
COC(=O)c1[nH]c2cc(C)ccc2c1NC(=O)CN1CCN(c2ccccc2OC)CC1	HCV inhibitor 10µM, FMDV inh inconclusive, MARV entry inh inconclusive, Lassa entry inh inconclusive
CCOc1ccc(Cn2c3ccc(OC)cc3c3nc4ccccc4nc32)cc1	HCMV inh inconclusive
Cc1nn(Cc2ccc(Cl)c(Cl)c2)c(C)c1NC(=O)c1sc2ccccc2c1Cl	HCV inhibitor 22.4µM, FMDV inh 31.6µM, Lassa entry inh inconclusive
Nc1ccc(S(=O)(=O)c2ccccc2)nc1	none (no result: MARV entry inh, Lassa entry inh)
CC1CCN(S(=O)(=O)c2ccc(C(=O)Nc3nc4ccc(F)cc4s3)cc2)CC1	none (no result: HCV inhibitor, MARV entry inh)
Cc1cc(N(C)NC(=S)Nc2ccccc2)nc(C)n1	HCMV inh -90.7
C=CCC[C@H](Cc1ccc(F)cc1)C(=O)OC[C@@H](Cc1c[nH]c2ccccc12)NC(=O)[C@@H](CC=C)CC(=O)NCCO	HCV inhibitor inconclusive, FMDV inh inconclusive (no result: MARV entry inh, Lassa entry inh)
Cc1cccc(Nc2cc3[nH]c(-c4ccccc4)cc3cn2)c1	none (no result: HCV inhibitor, FMDV inh, MARV entry inh, Lassa entry inh)
CN1CCC(N2CCN(C3CN(CCc4ccccc4)S(=O)(=O)C3)CC2)CC1 (centres undefined)	none (no result: HCV inhibitor, MARV entry inh, Lassa entry inh)
O=C(NC1CCCC1)C(c1ccccc1)N(C(=O)c1ccco1)C1CCCC1 (centres undefined)	HCMV inh -78 (no result: FMDV inh)
CSc1ccn(CC2CCC(Cl)CC2)c(=O)n1 (centres undefined)	none (no result: HCV inhibitor, FMDV inh, Lassa entry inh, HCMV inh)
COc1cccc(Cn2c(=O)c(CCc3ccccc3)nc3cnc(N4CCN(C)CC4)nc32)c1	none (no result: HCV inhibitor, MARV entry inh, Lassa entry inh, HCMV inh)
COC(=O)c1sccc1NC(=S)Nc1cc(C)ccc1OC	none (no result: MARV entry inh, Lassa entry inh)
Cc1nc(SCc2ccc(Cl)cc2)c(C#N)c(C)c1Cl	Lassa entry inh inconclusive (no result: HCV inhibitor)
c1ccc(CSc2nc3ccccc3[nH]2)cc1	MARV entry inh inconclusive, Lassa entry inh inconclusive
COc1ccc(NC(=O)Cc2csc(NC(=O)Nc3ccccc3OC)n2)c(OC)c1	FMDV inh inconclusive, MARV entry inh inconclusive
